# NLRP3 yeast inh: blocks the NALP3 inflammasome reconstituted in yeast | Yeast reconstituted NLRP3/ASC/caspase-1, beta-gal luminescence, 24 h | 330,000 tested, 0.39% active | inhibition, % at 10 µM;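 active = inhibition of 50% or more; inactive = inhibition below 50%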;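 note: plate controls were induced DMSO wells for no effect and uninduced yeast grown without galactose for full effect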
# CHT inh: human CHT choline transport inhibition; B-score at 10 µM; CHT-expressing cells, membrane potential dye, choline response; hits give low values; 310,000 tested, 0.86% active; Q9GZV3;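 active = B-score over 3 SD under the library average, and starting fluorescence ratio not unusually high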;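 note: choline stimulus applied at its EC90 after an EC20 pre-addition; B-score computed on integrated fluorescence ratio after choline addition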
# Target sequence (Q9GZV3 whole entry, looked up): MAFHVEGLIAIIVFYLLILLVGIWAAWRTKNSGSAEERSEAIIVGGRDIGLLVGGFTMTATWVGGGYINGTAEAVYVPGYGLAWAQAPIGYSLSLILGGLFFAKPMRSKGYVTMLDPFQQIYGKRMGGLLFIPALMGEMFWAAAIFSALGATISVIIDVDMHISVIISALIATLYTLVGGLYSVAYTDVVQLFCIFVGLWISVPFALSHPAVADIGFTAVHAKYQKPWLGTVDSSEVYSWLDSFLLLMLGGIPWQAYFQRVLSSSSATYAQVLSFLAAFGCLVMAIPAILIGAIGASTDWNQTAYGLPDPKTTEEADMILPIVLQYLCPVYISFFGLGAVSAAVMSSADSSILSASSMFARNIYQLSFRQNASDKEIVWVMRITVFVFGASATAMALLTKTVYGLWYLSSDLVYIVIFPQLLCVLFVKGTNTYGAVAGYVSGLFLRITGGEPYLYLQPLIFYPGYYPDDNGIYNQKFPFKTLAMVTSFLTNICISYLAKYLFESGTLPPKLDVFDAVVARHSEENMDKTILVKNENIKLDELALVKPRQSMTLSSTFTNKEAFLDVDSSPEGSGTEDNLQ
# CHT allo act: allosteric activators of human choline transporter CHT. Q9GZV3. CHT-expressing cells, membrane potential dye, choline EC20; hits give high values; LV-AA mutant CHT in HEK293 cells. B-score at 10 µM. 310,000 tested, 0.49% active;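 active = initial fluorescence not abnormally high and integrated response B-score, plate-corrected, over 3 SD above library mean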
# NALP1 yeast inh: inhibitors of NALP1 inflammasome in yeast | S. cerevisiae NALP1/ASC/caspase-1 growth, X-gal OD620, 72 h | inhibition, % at 10 µM | 280,000 tested, 0.61% active | AID 2071; in the data active = inhibition mostly above about 24%, no sharp cut-off; inactive = mostly below about 32%
# Bfl-1 A1 inh: inhibitors of the anti-apoptotic protein A1, read as caspase activation; MEF A1-2A-BIM cells, Caspase-Glo 3/7 luminescence, 3 h; percent of clofoctol response, vehicle zero; caspase activation, % (concentration not given with the values); 330,000 tested, 0.066% active; AID 2462;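 active = over half of replicate activation scores above 10%, or exactly half above 10 with the replicate mean above 10; inconclusive = replicate mean below 10 yet half the replicates above 10; inactive = over half of replicates below 10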
# SUMO Mot1 rescue: inhibitors of SUMOylation pathway: yeast Mot1-301 growth rescue; S. cerevisiae Mot1-301 growth rescue, ATP luminescence, 38.5C; percent above DMSO median, 100 means doubled; growth rescue, % at 18.8 µM; 320,000 tested, 1% active;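 active = every valid replicate shows activation above 250% relative to neutral control wells; inactive = the rest, any valid replicate at or below 250%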;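 note: OY570 slx delta 5 strain wells were the positive control but not used for scaling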
# * = called active by the depositor; i = inactive; ? = inconclusive; nt = no result shown; + = active, no number. A selection: hits, their analogues and other compounds. The true share with any hit is near 3%.
SMILES,NLRP3 yeast inh,CHT inh,CHT allo act,NALP1 yeast inh,Bfl-1 A1 inh,SUMO Mot1 rescue
CCN(CC)S(=O)(=O)c1ccc(Cl)c(C(=O)N2CCc3ccccc32)c1,-1.9,i,i,2.0,0.3,-5.7
O=C(CN1CCN(c2ccc(F)cc2)CC1)N1CCC(Cc2ccccc2)CC1,15.5,i,i,30.7*,0.8,99.5
O=C(Nc1nnc(S(=O)(=O)N2CCCC2)s1)c1cccc([N+](=O)[O-])c1,1.2,i,i,-22.2,1.0,5.4
COc1ccc(-c2noc(N3CCCC(C(=O)Nc4ccc(C(C)=O)cc4)C3)n2)cc1 (centres undefined),22.8,i,i,8.2,-6.9,-3.6
Cc1ccc(-n2nnnc2CNC(=O)c2ccc3c(c2)OCO3)cc1C,1.4,i,i,19.5,0.3,329.5*
COc1ccc(S(=O)(=O)Nc2cccc3c2O[C@H](CN(C)C(=O)Nc2ccc(C(F)(F)F)cc2)[C@@H](C)CN([C@H](C)CO)C3=O)cc1,18.4,nt,nt,nt,-1.0,2.9
CC(CCc1ccccc1)NC(=O)/C=C/c1ccccc1 (centres undefined),36.4,i,i,15.1,0.1,4.2
CCc1nc(N=Nc2c(O)[nH]c3ccccc23)c2c3c(sc2n1)CCC3,10.5,i,i,20.8,8.9*,-1.3
CN(C(=O)c1ccc(Br)o1)C1CCS(=O)(=O)C1 (centres undefined),10.0,i,i,-14.7,0.8,-3.6
O=c1[nH]c2ccccc2n1Cc1ccccc1,13.8,i,i,21.0,-0.1,-13.6
CCOC(=O)c1nc2sc3c(c2c(=O)[nH]1)CCCC3,14.8,i,i,12.9,-0.1,-2.7
CCC(CC)C(=O)N1c2ccc(F)cc2CCC1C (centres undefined),-4.9,i,i,-0.6,0.0,-8.2
CCS(=O)(=O)c1ncc(Cl)c(C(=O)Nc2ccc(S(=O)(=O)N(C)c3ccccc3)cc2)n1,33.0,i,i,15.8,12.5*,5.0
Cc1c(CC(=O)O)c(=O)oc2c(C)c(OCc3nn[nH]n3)ccc12,-0.5,i,i,37.4*,0.0,-8.1
COc1cc(C(C)=O)ccc1OCC(=O)NCC(c1ccc(F)cc1)N1CCOCC1 (centres undefined),2.5,nt,nt,nt,-1.5,8.8
COc1ccc(CNC(=S)Nc2ccc(OC)cc2)cc1,5.1,i,i,28.9,0.7,17.2
O=C(CCC1CCN(C(=O)c2ccco2)CC1)NCc1ccc(F)cc1,17.1,i,i,18.3,0.8,-5.4
CCN(CC)S(=O)(=O)c1ccc2[nH]cc(C(=O)NCCN3CCCCCC3)c(=O)c2c1,-16.8,i,i,32.5*,-0.1,-18.4
CCN(CC(=O)Nc1c(F)cccc1F)C(=O)c1ccc(N2C(=O)c3ccccc3C2=O)cc1,17.1,i,i,nt,0.5,9.9
CSc1ccc(CN2CCC(C(=O)NCc3ccc(C)cc3)CC2)cc1,18.7,i,i,25.0*,-1.2,129.5
CCCCCCCC/C=C\CCCCCCCC(=O)NCCc1ccc(O)c(O)c1,18.5,i,i,nt,11.9*,4.1
O=[N+]([O-])c1cccc(N/N=C/c2cc([N+](=O)[O-])ccc2O)c1,32.9,i,i,-4.1,0.0,301.5*
CCN1C(=O)[C@H]2[C@@H](c3ccc(OC)cc3)N3C(=O)CN(CCOC)C(=O)[C@@]3(Cc3ccccc3)[C@H]2C1=O,13.3,i,i,9.8,0.7,6.2
Cc1cc2cc(C)c3nnc(SCC(=O)NCc4ccc5c(c4)OCO5)n3c2cc1C,-11.6,i,i,-6.3,0.4,-11.0
CSc1nnc(-c2ccc(S(=O)(=O)N3CCOCC3)cc2)n1CC1CCCO1 (centres undefined),0.0,i,i,12.8,0.0,333.4*
SMILES,NLRP3 yeast inh,CHT inh,CHT allo act,NALP1 yeast inh,Bfl-1 A1 inh,SUMO Mot1 rescue
Oc1c(Cl)cc(Cl)c2c1NCCC2,13.2,nt,nt,53.0*,nt,nt
Cc1cc(Cl)cc(C)c1OCCCCN1CCOCC1,3.2,i,i,nt,-0.7,283.1*
CSc1ccc(C(=O)C2CCCN(C(=O)c3cc4cc(F)ccc4[nH]3)C2)cc1 (centres undefined),33.0,i,i,-3.5,-0.1,446.7*
CCC(=O)N1CCN(c2ccc(NC(=O)c3ccc(N4CCOCC4)c([N+](=O)[O-])c3)cc2)CC1,25.3,i,i,38.2*,0.2,14.2
Cc1ccc(NC(=O)CCS(=O)(=O)c2cccc3nonc23)cc1,0.1,i,i,6.7,1.1,-30.2
COc1ccc(-c2csc(NC(=O)c3ccccc3Br)c2C(=O)O)cc1,42.4,-6.15*,i,11.3,-4.5,67.2
O=C(c1nnsc1S(=O)c1ccc(Cl)cc1)N1CCOCC1 (centres undefined),13.6,nt,nt,66.8*,nt,nt
O=S(=O)(c1cccs1)N1CCN(c2ccc(O)cc2)CC1,23.6,i,i,34.9*,1.6,6.0
CN(C)CCCN(C(=O)c1ccc(S(=O)(=O)N2CCc3ccccc3C2)cc1)c1nc2ccc(F)cc2s1,27.1,i,i,20.1,30.0*,-17.1
CCc1c(O)nc(SCC(=O)Nc2ccc(Br)cc2)n(-c2ccc(C)cc2)c1=O,7.6,i,i,35.0*,0.5,-4.9
CCOc1ccccc1NC(=O)c1ccc(S(=O)(=O)N(C)C)cc1,17.0,i,i,40.9*,-0.7,nt
CCCCC1CCC(C(=O)N(CCCC)c2c(N)n(CCCC)c(=O)[nH]c2=O)CC1 (centres undefined),11.4,i,i,5.2,0.7,6.3
COc1ccc2nc(C)cc(N3CCN(c4ccccc4)CC3)c2c1,20.3,i,i,23.3,-0.7,-0.2
COc1cc(NC(=O)c2ccc(C)cc2C)ccc1NC(=O)c1cc2ccccc2o1,6.1,i,i,-14.9,15.3*,-9.1
O=C(NCc1cccc(Cl)c1)C1CCCO1 (centres undefined),7.8,i,i,31.9*,0.4,17.6
CCC(=O)Oc1ccc(C(=O)Nc2cccc(C(=O)NCC(C)C)c2)cc1,1.8,i,i,-9.3,2.2,+
Nc1c(-c2ccccc2)c(CSc2nc3ccccc3[nH]2)nn1-c1cccc(Cl)c1,31.7,i,i,16.0,-1.0,-6.9
O=C(CCS(=O)(=O)c1ccccc1)NNC(=O)CSc1ccccc1F,13.4,nt,nt,nt,-0.8,2.1
COc1ccc(S(=O)(=O)N(C)c2ccc(C(=O)N3CCC(C(N)=O)CC3)cc2)cc1OC,7.1,i,i,11.1,0.6,345.1*
COc1ccccc1C(=O)Nc1ccnn1C1CCN(Cc2cc(C)c(C)cc2C)CC1,31.3,-5.27*,i,15.0,-0.9,340.1

# Source: PubChem (several laboratories)
